From PubChem BioAssay

biological target: Pro-neuregulin-1, membrane-bound isoform (Homo sapiens) (UniProt Q02297); assay: small molecules binding neuregulin-1 protein – biochemical, small-molecule microarray, fluorescence 635/667, psychiatric disease protein project, primary screen (AID 1075); conditions: NRG1 binding, 635 nm fluorescence, higher = more signal;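 also: score combines 667 nm spot fluorescence with signal to noise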
Sequence (Q02297 whole entry, looked up, canonical isoform): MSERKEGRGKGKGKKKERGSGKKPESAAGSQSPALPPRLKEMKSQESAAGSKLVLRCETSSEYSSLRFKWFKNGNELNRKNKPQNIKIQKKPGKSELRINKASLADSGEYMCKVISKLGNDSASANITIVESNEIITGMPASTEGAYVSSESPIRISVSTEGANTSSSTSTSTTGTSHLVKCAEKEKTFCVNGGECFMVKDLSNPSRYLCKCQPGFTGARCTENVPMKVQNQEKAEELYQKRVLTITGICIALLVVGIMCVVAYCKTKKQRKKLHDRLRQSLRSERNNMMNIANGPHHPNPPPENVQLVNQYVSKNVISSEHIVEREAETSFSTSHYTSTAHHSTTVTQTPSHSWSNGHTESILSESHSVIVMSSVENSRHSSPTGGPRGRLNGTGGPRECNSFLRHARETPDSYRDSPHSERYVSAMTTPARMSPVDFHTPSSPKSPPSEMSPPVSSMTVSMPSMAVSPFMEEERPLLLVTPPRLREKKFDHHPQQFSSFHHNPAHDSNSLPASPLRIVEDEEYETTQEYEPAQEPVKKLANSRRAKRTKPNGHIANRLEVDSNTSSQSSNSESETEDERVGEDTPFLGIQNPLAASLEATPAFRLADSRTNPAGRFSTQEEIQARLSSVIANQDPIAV

Structure (SMILES) | composite z-score
Cc1ccccc1C(O)C1C=CC2C(=O)N(C)C(=O)C2N1N(c1ccccc1)c1ccccc1 (stereo not given) | -0.53
COCCOC(=O)N1C(=O)[C@@]2(c3cc(C#CC4=CCCCC4)ccc31)[C@H](C(N)=O)[C@H]1C(=O)O[C@H](c3ccccc3)[C@H](c3ccccc3)N1[C@@H]2c1ccccc1OCCO | 1.47
C[N+](C)(C)CCCCCCNC(=O)[C@H]1C[C@H]2C(=O)NCC(=O)N2[C@H]1c1ccc(O)cc1 | 1.52
O=C1OCC=C[C@H]2OC34C=CCN(Cc5ccccc5)C(=O)[C@H]3N(CCCCCCO)C(=O)[C@@H]4[C@@H]12 (stereo not given in full) | 0.273
COc1ccc(-c2nc(-c3ccccc3)c3c(c2C)CO[Si]3(C(C)C)C(C)C)cn1 | -0.199
COCCOC(=O)N1C(=O)[C@@]2(c3cc(C#CC4(O)CCCCCC4)ccc31)[C@H](c1ccc(O)cc1)N1[C@H](c3ccccc3)[C@H](c3ccccc3)OC(=O)[C@H]1[C@@H]2C(=O)NC[C@H](O)c1ccccc1 | 0.463
[N-]=[N+]=NCc1ccccc1C[C@@]1(C(=O)NCc2ccccc2)N=C(c2ccc(OCCCO)cc2)O[C@@H]1c1ccccc1N=[N+]=[N-] | 1.07
[N-]=[N+]=NCc1ccccc1C[C@@]1(C(=O)N2CCOCC2)N=C(c2ccc(OCCCO)cc2)O[C@@H]1c1ccccc1 | 1.79
COc1ccc(NC(=O)O[C@H]2[C@H](OC(=O)Nc3ccccc3)[C@H](OC(=O)Nc3ccccc3)[C@@H](OC)O[C@@H]2CO)cc1 | 1.61
COCCOC(=O)N1C(=O)[C@@]2(c3ccccc31)[C@H](C(=O)N1CCN(c3ncccn3)CC1)[C@H]1C(=O)O[C@H](c3ccccc3)[C@H](c3ccccc3)N1[C@@H]2c1ccc(O)cc1 | 1.36
